Laboratory results published in PubChem BioAssay (EPA / NIEHS).
Results filed as inconclusive are left out. Calls of active or inactive are those of the source. Rule for the calls: active = hit-call score of the fitted dose curve at least 0.9, where 1 is the maximum; inconclusive = response in the unintended direction; inactive = score below 0.9.

Biological target: human Vitamin D Receptor (VDR), VDR (gene 7421) (UniProt P11473)
Assay: ATG_VDR_TRANS: Attagene TRANS-FACTORIAL HepG2 Assay for human Vitamin D Receptor (VDR) (AID 2283022)
In short: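 Fluorescence of labelled reporter cDNA fragments, resolved by capillary electrophoresis, gives mRNA induction after 24 h treatment of HepG2 cells carrying transfected Gal4-fusion reporter units. Activity is fitted in the positive direction with DMSO as baseline.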

human Vitamin D Receptor (VDR), VDR (gene 7421), sequence (P11473 whole entry, looked up): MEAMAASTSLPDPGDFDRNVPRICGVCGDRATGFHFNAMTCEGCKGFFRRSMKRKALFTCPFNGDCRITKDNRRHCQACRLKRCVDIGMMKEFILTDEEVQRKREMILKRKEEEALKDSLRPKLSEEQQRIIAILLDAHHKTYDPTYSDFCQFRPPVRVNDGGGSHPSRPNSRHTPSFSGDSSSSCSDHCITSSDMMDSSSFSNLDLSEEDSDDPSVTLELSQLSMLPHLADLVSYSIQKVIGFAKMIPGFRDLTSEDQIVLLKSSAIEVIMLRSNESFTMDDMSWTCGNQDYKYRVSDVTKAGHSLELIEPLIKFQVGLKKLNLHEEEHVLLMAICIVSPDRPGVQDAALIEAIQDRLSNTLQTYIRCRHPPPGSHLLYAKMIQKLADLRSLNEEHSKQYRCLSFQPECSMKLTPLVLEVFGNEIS

| Compound | outcome | AC50 |
| --- | --- | --- |
| Cc1ccc([N+](=O)[O-])cc1S(=O)(=O)O | inactive |  |
| CC(=O)[C@@]1(O)CC[C@H]2[C@@H]3C[C@H](C)C4=CC(=O)C=C[C@]4(C)[C@@]3(F)[C@@H](O)C[C@@]21C | inactive |  |
| O=C(O)CCCCCCCCCC(=O)O | inactive |  |
| CCCCCCCCCCCCCCCC[n+]1ccccc1 |  | 26.8 µM (active) |
| OCCc1ccncc1 | inactive |  |
| OCCN(CCO)c1ccccc1 | inactive |  |
| CCCCCC(C)O (stereo not given) | inactive |  |
| Cc1cc(C)c(C)cc1C | inactive |  |
| CCc1ccc2c(c1)C(=O)c1ccccc1C2=O | inactive |  |
| CC(=O)[C@H]1[C@H](C#N)C[C@H]2[C@@H]3CC=C4C[C@@H](O)CC[C@]4(C)[C@H]3CC[C@@]21C | inactive |  |
